NS1 inh: blocks influenza NS1 protein function. Potency, µM (highest dose often 46.1 µM). 270,000 tested, 0.4% active; also: actives are rising curves; nearly all actives have a fitted effect of over 50% in size
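Recovery from NS1-induced slow growth read by OD600 in budding yeast switched to galactose assay medium (pH 6.0, -URA) at 1:100 dilution. Compound 23 nl per well; the matching strain lacking NS1 serves as control.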
SARS PLpro yeast: SARS-CoV PLP inhibition in yeast. AID 485353. Potency, µM (series often up to 32.9 µM), actives largely listed as activators. S. cerevisiae expressing SARS-CoV PLpro, growth rescue. 330,000 tested, 0.19% active; also: nearly all actives have a fitted effect of over 55% in size
CHX counter: counter-screen for Shiga toxin inhibitors: cycloheximide protein synthesis inhibition | 300,000 tested, 12% active | AID 2314 | max response, % | cell reporter, cycloheximide protein synthesis inhibition counterscreen; in the data active = max response mostly above about 13%, no sharp cut-off; inactive = mostly below about 14%; also: read at 38.3 µM for the half of the compounds with a filed dose
Pf growth 48h: inhibits P. falciparum growth in the first generation, 48 h | P. falciparum luciferase growth in erythrocytes, 48 h | Potency, µM (top dose mostly 28.7 µM), actives largely listed as inhibitors | 310,000 tested, 5.9% active | AID 504832; active = well fitted inhibition curve with a large enough effect; inconclusive = small, poorly fitted or top-dose-only effect, or another doubt; inactive = no such curve, though single readings can be large or run the other way
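Compounds are pin-transferred into medium, infected erythrocytes (2% hematocrit, 0.1% parasitemia final) are added, and plates sit one parasite generation at 37 C in 5% CO2. Detection reagent is then added and luminescence measured.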
Shiga inhibitor: blocks Shiga toxin action in Vero cells. AID 2315. 290,000 tested, 9.2% active. Vero cells, Shiga toxin protein synthesis inhibition reporter. inhibition, % at 38.7 µM; in the data active = inhibition mostly above about 28%, no sharp cut-off; inactive = mostly below about 43%
Pf growth 96h: P. falciparum growth inhibition at 96 hours; P. falciparum luciferase reporter growth, 96 h; Potency, µM (doses to about 28.7 µM), usual class: inhibitors; 320,000 tested, 6.9% active; AID 504834; active = well fitted inhibition curve with a large enough effect; inconclusive = small, poorly fitted or top-dose-only effect, or another doubt; inactive = no such curve, though single readings can be large or run the other way
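Parasite growth measured via integrated firefly luciferase reporter in P. falciparum. Infected erythrocytes at 2% hematocrit, 0.05% parasitemia final were treated 96 hours at 37 C under 5% CO2, and luminescence was read.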
Hits are given with their value; – = inactive; ? = inconclusive; · = not tested or not shown. Hits are enriched below; roughly 21% of the tested compounds scored in any of these assays. Unless noted, calls follow the shape of the full dose curve.

SMILES	NS1 inh	SARS PLpro yeast	CHX counter	Pf growth 48h	Shiga inhibitor	Pf growth 96h
Cn1nnnc1Sc1ncnc2scc(-c3ccc(C(F)(F)F)cc3)c12	·	–	·	?	·	?
Cc1ccc(C(O)CCc2ccc(N)cc2)cc1 (stereo not given)	–	–	–	·	–	–
Cc1csc(=O)n1CC(=O)OCC(=O)Nc1cc(Cl)ccc1[N+](=O)[O-]	–	–	–	–	–	–
Cc1cccc(/C(N)=N/OC(=O)CCCc2ccccc2)c1	–	–	57	–	66	–
CC(=O)Nc1ccc(NC(=O)COC(=O)c2cc(S(=O)(=O)N(C)C)ccc2N2CCCC2)cc1	·	–	·	–	·	–
CC(=O)N(C)c1ccc(OCC(O)CN(c2ccccc2C)S(=O)(=O)c2ccc(C)cc2)cc1 (stereo not given)	–	–	–	13.1µM	–	2.94µM
CCOc1ccc(-c2cc(C(=O)NCCCn3ccnc3)c3cc(Br)ccc3n2)cc1	–	–	–	1.7µM	–	?
O=C(CCSc1ccc(F)cc1)NNC(=O)c1ccc([N+](=O)[O-])cc1	·	–	·	–	·	–
Cc1cccc(CSc2nc3ccncc3n2CC(=O)Nc2ccc(C)c(C)c2)c1	–	–	27.3	–	–	3.7µM
O=C(O)c1ccc(Cn2cnc3scc(-c4ccccc4)c3c2=O)cc1	–	–	–	–	–	–
Cc1noc(C)c1CSCC(=O)N(CC(C)C)c1c(N)n(Cc2ccccc2)c(=O)[nH]c1=O	·	·	·	?	·	–
CN(C)c1ccnc(Nc2ccccc2)c1C#N	–	–	–	–	–	–
CC(Cc1cccnc1)NC(=O)c1cc(COc2ccc(F)cc2Cl)on1 (stereo not given)	–	–	–	–	–	–
COc1ccc(NC(=O)C2CCCN(C(=O)c3ccc(Cl)cc3)C2)cc1S(=O)(=O)N(C)C (stereo not given)	·	–	·	?	·	?
CCC1CCCCN1c1nc(-c2ccncc2)nc2ccccc12 (stereo not given)	–	–	–	·	–	–
CN1C(=C2C(=O)OC(C)(C)OC2=O)Sc2ccccc21	–	–	44	–	117	–
CCN(CC)C(=O)c1cccc(-c2ccc(OC)cc2)c1	–	–	25	?	49	·
CC(C(=O)Nc1ccccc1F)N1CCN(S(=O)(=O)c2ccc(C(F)(F)F)cc2)CC1 (stereo not given)	·	–	·	?	·	–
CC(C)(C)c1ccc(C(=O)C2CCCN(C(=O)C3CCOCC3)C2)cc1 (stereo not given)	–	–	–	5.86µM	–	–
CCOC(=O)C1(CC2CC2)CCN(C(=O)c2cc(OC)nc3ccccc23)CC1	–	–	30.8	?	87.9	–
CCOC(=O)C(=CNc1cccnc1Oc1ccc(C)c2c1CCC2)C(=O)OCC	–	–	–	12µM	–	8.3µM
S=C(NCCC(c1ccccc1)c1ccccc1)Nc1ccccc1Cl	–	–	–	?	–	4.7µM
O=C(NCCc1nnc2ccc(NCc3cccnc3)nn12)c1ccccc1F	·	–	–	–	–	–
O=C(OCC(=O)N1CCN(C(=O)COC(=O)c2ccncc2)CC1)c1ccncc1	–	–	–	–	–	?
COc1ccc(OC)c(NC(=O)c2cccnc2Sc2cc(C)ccc2C)c1	–	?	–	10.4µM	–	?
SMILES	NS1 inh	SARS PLpro yeast	CHX counter	Pf growth 48h	Shiga inhibitor	Pf growth 96h
COc1ccc(C(=O)C(C)OC(=O)CNC(=O)c2ccco2)cc1 (stereo not given)	·	–	·	·	·	·
CN(C)/C=N/c1ncc(C(=O)c2ccc(-c3ccccc3)cc2)s1	·	–	–	–	–	–
O=C(c1ccccc1)N1N=C(c2cccs2)CC1c1ccccc1O (stereo not given)	–	–	–	?	–	?
CCOC(=O)c1ccccc1NC(=O)CSc1ccc(-c2ccccn2)nn1	–	?	–	?	–	?
C=CCn1c2ccccc2c2nnc(SCc3ccc4nonc4c3)nc21	–	–	–	?	–	–
O=S(=O)(N[C@H](CO)c1ccccc1)c1ccc(Br)cc1F	·	–	·	·	·	·
c1ccc(Nc2nnc(-c3cccnc3)s2)cc1	–	–	42.1	·	69.0	–
O=C(Cc1ccc(-c2ccccc2)cc1)NCCN1CCOCC1	–	?	–	–	–	–
Cc1cc(O)c(C(C)C)cc1C1(c2cc(C(C)C)c(O)cc2C)OC(=O)c2ccccc21	–	–	–	2.1µM	–	1.2µM
COCC(=O)Nc1nc(-c2ccc(-c3ccccc3)cc2)cs1	–	–	64.7	–	80.9	–
CCOc1ccc(CNC(=O)c2nnc(CS(=O)(=O)c3ccccc3)o2)cc1OC	–	–	–	4.7µM	–	?
O=C(CN1C(=O)NC2(CCCc3ccccc32)C1=O)NC1CCCCC1 (stereo not given)	·	–	·	–	·	–
O=C(NC(=S)Nc1ccc(Cc2ccncc2)cc1)c1ccc(F)cc1	·	–	18	?	–	–
Cn1c(C(=O)c2ccccc2)nc2ccccc21	–	–	26.1	–	58.4	–
CCCC(C)NC(=O)COc1ccc(S(=O)(=O)c2ccc(OCC(=O)NC(C)CCC)cc2)cc1 (stereo not given)	–	–	–	12µM	–	?
Cc1cccc(/C(N)=N/OC(=O)CCCN2C(=O)c3ccccc3C2=O)c1	–	–	–	–	–	–
N#CCSc1nnc(-c2cccnc2)n1-c1ccccc1	–	–	–	–	–	–
COCCN(C(=O)C1CCN(C(=O)c2ccccc2C)CC1)c1c(N)n(CC(C)C)c(=O)[nH]c1=O	·	–	·	–	·	–
CCc1ccc(N(C(=O)CCC(=O)Nc2cc(C)on2)C(C(=O)NC(C)(C)C)c2ccc(OC)cc2)cc1 (stereo not given)	–	–	–	2.1µM	–	–
Clc1ccc(-c2cc(COc3ccccc3)on2)cc1	·	–	38.3	–	104.7	–
COC(=O)c1c(NC(=O)c2ccc(N(C)S(=O)(=O)c3ccc(C)cc3)cc2)sc2c1CCCC2	–	–	–	?	–	?

Screening data as filed in PubChem BioAssay.
